Most compounds without a hit are left out; they make up all but 2.5% or so of the library.
Cruzain noTriton: cruzain (T. cruzi) inhibition without detergent; P25779; purified cruzain, Z-FR-AMC fluorescence, no detergent; Potency, µM, for inactives: max response, negative = inhibition, usual class: inhibitors; AID 1476; actives 2.3% (n = 200,000);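 also: plate controls were enzyme without inhibitor for no effect and buffer without enzyme for full effect; nearly all actives have a fitted effect of over 40% in size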
Target sequence (P25779 123-467 limits assumed): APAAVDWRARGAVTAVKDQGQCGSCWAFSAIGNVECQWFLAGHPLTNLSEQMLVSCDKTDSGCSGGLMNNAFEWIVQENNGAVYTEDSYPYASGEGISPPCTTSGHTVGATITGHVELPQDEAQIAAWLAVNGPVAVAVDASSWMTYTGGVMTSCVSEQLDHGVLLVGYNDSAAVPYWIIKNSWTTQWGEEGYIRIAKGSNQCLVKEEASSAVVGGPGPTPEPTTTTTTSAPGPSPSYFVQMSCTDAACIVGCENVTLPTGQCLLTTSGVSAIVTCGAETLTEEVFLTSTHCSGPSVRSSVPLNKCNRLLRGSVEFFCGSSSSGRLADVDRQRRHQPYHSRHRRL
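Detergent-free condition (0.00005% Triton X-100) in acetate buffer pH 5.5 with DTT. 1.5 nM enzyme and compound were pre-mixed 15 min, then 2 uM Z-FR-AMC substrate added; reaction progress from fluorescence change between first and third reads (60 s).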
Cruzain Triton: blocks cruzain activity in presence of Triton detergent. P25779. purified cruzain, Z-FR-AMC fluorescence, 0.01% Triton. Potency, µM, for inactives: max response, negative = inhibition, hits mostly inhibitors. actives 0.43% (n = 200,000). AID 1478;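 also: plate controls were neutral wells for no effect and buffer without enzyme for full effect; nearly all actives have a fitted effect of over 40% in size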
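Read-out: AMC fluorescence (360 nm excitation, 450 nm emission), four reads over 2 min, first-to-third difference used. Conditions: cruzain 1.5 nM, Z-FR-AMC 2 uM, pH 5.5 acetate, 5 mM DTT, 0.01% Triton X-100.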
The depositor's hits bear a star. Calls follow the shape of the dose curve; as a rule, active = well fitted curve in the direction sought with a large enough effect; inconclusive = small, poorly fitted or top-dose-only effect, or another doubt; inactive = no such curve, though single readings can be large; an effect the other way counts as inactive or inconclusive. Potency is read from the fitted curve at half-maximal effect.

How did COC(=O)c1ccc2c(c1)N(CC(=O)Nc1ccc(C)cc1Cl)C(=O)c1ccccc1S2 do in these assays?
Cruzain noTriton: 2%; Cruzain Triton: -4%

Results for CCNS(=O)(=O)c1ccc2c(c1)NCC2 ?
Cruzain noTriton: 8%; Cruzain Triton: 0%

How did O=C(COC(=O)CNC(=O)c1ccc(Cl)cc1)Nc1ccc2c(c1)OCCO2 do in these assays?
Cruzain noTriton: 10µM*; Cruzain Triton: 14µM*

Results for CCOc1ccc(N(C(C)C(=O)NCCSc2ccc(Cl)cc2)S(C)(=O)=O)cc1 (stereo unspecified) ?
Cruzain noTriton: inconclusive; Cruzain Triton: -10%

What do the screens show for `Cc1nnc(-c2ccc(Oc3ccc(Br)cc3)c([N+](=O)[O-])c2)o1`?
Cruzain noTriton: 4%; Cruzain Triton: -3%

What do the screens show for `OCc1cc([C@@H](O)CNCCCCCCOCCCCc2ccccc2)ccc1O`?
Cruzain noTriton: inconclusive; Cruzain Triton: 4%

What do the screens show for `C=C1C/C(=C\C)C(=O)O[C@@H]2CCN3CC=C(COC(=O)[C@@]1(C)O)[C@H]23`?
Cruzain noTriton: -10%; Cruzain Triton: -5%

What do the screens show for `Cc1cc(C)c(CN2C(=O)c3ccccc3S(=O)(=O)c3ccc(C(=O)OCC4CCCO4)cc32)c(C)c1` (stereo unspecified)?
Cruzain noTriton: 13µM*; Cruzain Triton: -2%

How did CCOc1ccc2nc(/N=C/c3nc(-c4ccc(Br)cc4)oc3O)sc2c1 do in these assays?
Cruzain noTriton: 7.9µM*; Cruzain Triton: 2%

Results for O=C(Nc1cc(Cl)cc(Cl)c1)c1cc(S(=O)(=O)NC2CCCC2)ccc1F ?
Cruzain noTriton: 1%; Cruzain Triton: 1%

What do the screens show for `COc1ccc(N2CCN(C(=O)CSc3nc4ccccc4nc3Cc3ccc(Cl)cc3)CC2)cc1`?
Cruzain noTriton: inconclusive; Cruzain Triton: -1%

What do the screens show for `Cc1cccc(CS(=O)(=O)Cc2ccc(C(=O)NC(C)c3ccccc3)o2)c1` (stereo unspecified)?
Cruzain noTriton: 13%; Cruzain Triton: 0%

Results for CCOc1ccccc1C1CC(=O)Nc2c1c(=O)n(C)c1ncnn21 (stereo unspecified) ?
Cruzain noTriton: 1%; Cruzain Triton: 0%

Results for Cc1nc(NCc2ccccc2)c2nc(-c3ccccc3)n(C(C)CN(C)C)c2n1 (stereo unspecified) ?
Cruzain noTriton: 3%; Cruzain Triton: -1%

What do the screens show for `NC(=S)N=Nc1c(O)[nH]c2ccc(F)cc12`?
Cruzain noTriton: 5µM*; Cruzain Triton: 14µM*

How did CCOC(=O)CC(=O)CSc1nnc2c(n1)[nH]c1ccccc12 do in these assays?
Cruzain noTriton: inconclusive; Cruzain Triton: -3%

How did CC(C)Oc1ccc(CNC(=O)C2=Cc3ccccc3OC2)cc1 do in these assays?
Cruzain noTriton: 2%; Cruzain Triton: -9%

Results for Cc1cc2ccc(=O)oc2cc1OC[C@@H](O)C(C)(C)O ?
Cruzain noTriton: 40µM*; Cruzain Triton: -16%

What do the screens show for `C/C=C1/C2C=C(C)CC1(N)c1ccc(=O)[nH]c1C2` (stereo unspecified)?
Cruzain noTriton: 5%; Cruzain Triton: 2%

Results for CC1(c2ccccc2)CC(C)(C)N2C(=O)C3(C(C#N)=C(N)Oc4cc(O)ccc43)c3cccc1c32 (stereo unspecified) ?
Cruzain noTriton: 12%; Cruzain Triton: -6%

Results for CS(=O)(=O)N1CCN(c2ccccc2NC(=O)c2ccc(-c3ccc(Cl)cc3Cl)o2)CC1 ?
Cruzain noTriton: 3.2µM*; Cruzain Triton: -2%

What do the screens show for `COc1ccc(-c2noc(CSc3nc4ccccc4c(=O)n3-c3ccccc3)n2)cc1OC`?
Cruzain noTriton: 12%; Cruzain Triton: -1%

How did COc1ccc(CC(=O)NCc2nc3cccnc3n2Cc2ccc(C)cc2)cc1OC do in these assays?
Cruzain noTriton: 6%; Cruzain Triton: -2%

How did O=C(NCc1ccccc1)c1c2c(nc3ccccc13)C(=O)N(C1CCCCC1)C2 do in these assays?
Cruzain noTriton: 5%; Cruzain Triton: -2%

What do the screens show for `COc1ccc(C(=O)Nc2oc(-c3ccccc3)c(-c3ccccc3)c2C#N)cc1OC`?
Cruzain noTriton: -4%; Cruzain Triton: -1%

How did Cc1ccc2c(c1)C(=O)CCN2 do in these assays?
Cruzain noTriton: 2%; Cruzain Triton: -1%

How did Cc1cccc(OCCCC(=O)Nc2ccc(S(N)(=O)=O)cc2)c1C do in these assays?
Cruzain noTriton: inconclusive; Cruzain Triton: -4%

What do the screens show for `C=CCn1c(=N)c(C(=O)NCCCOC)cc2c(=O)n3ccccc3nc21`?
Cruzain noTriton: 25µM*; Cruzain Triton: 32µM*

What do the screens show for `CC[C@@H]1OC(=O)[C@H](C)[C@H](O[C@@H]2C[C@](C)(OC)[C@H](O)[C@H](C)O2)[C@H](C)[C@H](O[C@@H]2O[C@@H](C)C[C@@H](N(C)C)[C@@H]2O)[C@](C)(O)C[C@H](C)C(=NOCOCCOC)[C@H](C)[C@H](O)[C@]1(C)O`?
Cruzain noTriton: 1%; Cruzain Triton: 2%

How did COc1ccc(CCn2c(O)c(C=NCc3ccc4c(c3)OCO4)c(=O)[nH]c2=O)cc1OC do in these assays?
Cruzain noTriton: inconclusive; Cruzain Triton: -7%

What do the screens show for `CC1(C)C(C=C(Cl)Cl)C1C(=O)Nc1ccc([N+](=O)[O-])cc1` (stereo unspecified)?
Cruzain noTriton: 10µM*; Cruzain Triton: 13µM*

Results for CC(C)c1ccc(NC(=O)CN2C(=O)CN=C(c3ccccc3)c3ccccc32)cc1 ?
Cruzain noTriton: 2%; Cruzain Triton: -2%

How did O=c1c2sc3ccccc3c2n(Cc2cccc(Cl)c2)c(=O)n1Cc1ccc(F)cc1 do in these assays?
Cruzain noTriton: 6.3µM*; Cruzain Triton: -4%

How did O=C(/C(=C(/[O-])c1ccccc1)[n+]1ccccc1)c1ccc([N+](=O)[O-])cc1 do in these assays?
Cruzain noTriton: -19%; Cruzain Triton: -5%

How did Cc1cccc(NC(=O)c2cc(S(=O)(=O)N3CCN(c4ccccc4F)CC3)ccc2F)c1C do in these assays?
Cruzain noTriton: -2%; Cruzain Triton: 1%

Results for COc1ccccc1[C@@H]1C(c2cccc(C)c2)=NN(c2ccc(Br)cc2)[C@H]1C(=O)N1CCOC1=O ?
Cruzain noTriton: 10µM*; Cruzain Triton: -3%

How did COc1cccc(-n2c(SCC(=O)Nc3sc4c(c3C(N)=O)CCC4)nc3ccccc3c2=O)c1 do in these assays?
Cruzain noTriton: 25µM*; Cruzain Triton: 2%

What do the screens show for `CSc1nc(C)c(C(=O)Nc2ccccc2)c(C)c1C#N`?
Cruzain noTriton: -2%; Cruzain Triton: 0%

How did O=C(COC(=O)CNC(=O)c1ccc(Br)o1)Nc1ccc2c(c1)OCCO2 do in these assays?
Cruzain noTriton: 11%; Cruzain Triton: -1%

Results for COc1ccc(-c2nc3nc(C)cc(Nc4ccc(C(C)=O)cc4)n3n2)cc1 ?
Cruzain noTriton: 7%; Cruzain Triton: -2%

What do the screens show for `Cc1cc(C)cc(-n2c(SCC(=O)N3CCc4ccccc43)nc3c([nH]c4ccccc43)c2=O)c1`?
Cruzain noTriton: 8%; Cruzain Triton: -2%

How did Cc1c(NC(=O)c2ccccc2)cc(C(C)C)c(O)c1S(=O)(=O)c1ccc(Cl)cc1 do in these assays?
Cruzain noTriton: inconclusive; Cruzain Triton: -2%

What do the screens show for `CC(C)(C)c1ccc(OCC(=O)Nc2c(C(=O)c3ccc(F)cc3)oc3ccccc23)cc1`?
Cruzain noTriton: 4%; Cruzain Triton: -1%

How did O=C(CN1CCOCC1)N/N=C/c1cc2ccccc2nc1Cl do in these assays?
Cruzain noTriton: -6%; Cruzain Triton: -6%

What do the screens show for `CC(=O)c1nn(-c2cccc(Br)c2)cc1C(=O)c1ccc(Br)cc1`?
Cruzain noTriton: 13µM*; Cruzain Triton: 4%

Results for O=C(Nc1ccc2oc(-c3ccc4ccccc4c3)nc2c1)c1ccc2c(c1)OCCO2 ?
Cruzain noTriton: 10µM*; Cruzain Triton: -3%

Results for Cc1cc(-c2csc(NC(=O)c3ccc(S(=O)(=O)N(C)C)cc3)n2)c(C)n1-c1ccccc1 ?
Cruzain noTriton: 16µM*; Cruzain Triton: -5%

Source: PubChem (National Center for Advancing Translational Sciences (NCATS))
